Measured values reported in PubChem BioAssay (Tox21).
Records with an inconclusive call do not appear. The source made the active and inactive calls. Unless noted, the call rests on the fitted dose curve; in most records, active means well fitted curve in the direction sought with a large enough effect in the repeat runs; inconclusive means weak or mixed curves; inactive means no such curve, though single readings can be large; an effect the other way counts as inactive or inconclusive.

Columns and labels:
[1] = qHTS assay to identify small molecule agonists of the NFkB signaling pathway (AID 1159509; active means well fitted curve in the direction sought with a large enough effect in the signal ratio in the repeat runs, not every such curve was filed as active; the % refers to the signal ratio; further: series mostly up to about 61 µM)
Method in brief: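 Beta-lactamase reporter assay run in quantitative high-throughput format on an NF-kB-responsive ME-180 line, with 5 hr compound treatment and a FRET-based blue/green fluorescence readout.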

[2] = qHTS assay to identify small molecule agonists of the NFkB signaling pathway - cell viability counter screen (AID 1159515; calls by dose curve; further: series mostly up to about 61 µM; nearly all actives have a fitted effect of over 55% in size)
Method in brief: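 Parallel cytotoxicity counter screen in ME-180 cells carrying an NFkB-response-element beta-lactamase reporter, 2,000 cells/well. Compound exposure lasted 5 hr at 37 C, 5% CO2. Cell viability was quantified by CellTiter-Glo luminescence.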

[3] = qHTS assay to identify small molecule agonists of the endoplasmic reticulum stress response signaling pathway (AID 1159516; active means well fitted activation curve with a large enough effect in the signal ratio in the repeat runs, not every such curve was filed as active; the % refers to the signal ratio)
Method in brief: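 Using a HeLa line with an ESRE-driven beta-lactamase gene, agonist activity was measured by FRET substrate fluorescence (460 and 530 nm emission) after cells were treated with compounds for 5 hr at 37 C and 5% CO2.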

[4] = qHTS assay to identify small molecule agonists of the endoplasmic reticulum stress response signaling pathway - cell viability counter screen (AID 1159517; calls by dose curve;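 further: HeLa cells carrying an ER stress response element beta-lactamase reporter; series mostly up to about 61 µM; nearly all actives have a fitted effect of over 50% in size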)
Method in brief: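 After overnight attachment, ESRE-bla HeLa cells were treated with Tox21 library compounds for 5 hr. CellTiter-Glo luminescence, read 30 min post-addition at room temperature, reported viability.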

[5] = target: Nuclear receptor ROR-gamma (Homo sapiens) (UniProt P51449); assay: qHTS assay to identify small molecule antagonists of the retinoid-related orphan receptor gamma (ROR-gamma) signaling pathway (AID 1159521;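 further: CHO cells with doxycycline inducible ROR-gamma driving an RORE luciferase reporter; top concentration of the series differs between compounds; nearly all actives have a fitted effect of over 50% in size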)
Method in brief: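 Tet-on ROR-gamma CHO cells with ROR response element-luciferase reporter; compounds added 2 hr before 1 uM doxycycline induction, then 16 hr at 37 C. Antagonism scored as decreased ONE-Glo luminescence.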

[6] = qHTS assay to identify small molecule agonists of the AP-1 signaling pathway - cell viability counter screen (AID 1159525; calls by dose curve; further: nearly all actives have a fitted effect of over 55% in size)
Method in brief: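 Intracellular ATP by Cell Titer Glo luminescence (30 min, RT) in the same ME-180 AP-1-bla wells after the 5 h compound exposure at 37 °C. Normalised to tetra n-octyl ammonium bromide and DMSO controls.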

[7] = qHTS assay to identify small molecule agonists of the RXR signaling pathway - cell viability counter screen (AID 1159529); further: series mostly up to about 77 µM; nearly all actives have a fitted effect of over 50% in size
Method in brief: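 RXR-alpha-UAS-bla HEK 293T cells in medium with 2% charcoal-stripped FBS were pre-incubated 5 hr, then compound-treated 16 hr at 37 C. Viability was read by CellTiter-Glo luminescence in the same wells as the beta-lactamase assay, with tetraoctyl ammonium bromide as positive control.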

[8] = qHTS assay to identify small molecule antagonists of the retinoid acid receptor (RAR) signaling pathway - cell viability counter screen (AID 1159551); further: nearly all actives have a fitted effect of over 35% in size
Method in brief: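 ATP-based viability, C3RL4 cells, 6 h at 37 C with 1 uM final retinol co-added after compound; luminescence read 30 min post CellTiter-Glo, RT.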

[9] = qHTS assay to identify small molecule antagonists of the retinoic acid receptor (RAR) signaling pathway (AID 1159552; further: nearly all actives have a fitted effect of over 50% in size)
Method in brief: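 Retinol signaling pathway inhibitors screened in C3RL4 RARE-luciferase reporter cells seeded overnight at 37 C, then compounds added with 1 uM (final) retinol as pathway substrate. After 6 hr at 37 C, luciferase luminescence read after 30 min at room temperature.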

[10] = qHTS assay to identify small molecule agonists of the retinoic acid receptor (RAR) signaling pathway (AID 1159553)
Method in brief: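 Quantitative high-throughput format: the Tox21 10K library was tested on C3RL4 RARE-luciferase cells for 6 hr at 37 C and 5% CO2, with luminescence measured after a 30 min room-temperature reagent step.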

[11] = qHTS assay to identify small molecule antagonists of the estrogen related receptor (ERR) signaling pathway from Tox21 library - cell viability counter screen (AID 1224834); further: nearly all actives have a fitted effect of over 30% in size
Method in brief: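 Compounds in DMSO were pinned onto ERR cells that had been incubated for 6 h, and the plates were held at 37 C for 17.5 h. CellTiter-Fluor reagent was then added and fluorescence was measured after 30 min.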

[12] = qHTS assay to identify small molecule antagonists of the vitamin D receptor (VDR) signaling pathway - cell viability counter screen (AID 743225); further: nearly all actives have a fitted effect of over 50% in size
Method in brief: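 VDR-UAS-bla HEK 293T cells were plated and incubated 4 h at 37C, then dosed with compound plus 3 nM (final) 1-alpha,25-dihydroxyvitamin D3 for 16 h. After the 2 h beta-lactamase read, viability in the same wells was read as CellTiter-Glo luminescence after 30 min at room temperature.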

[13] = qHTS assay to identify small molecule agonists of the AP-1 signaling pathway (AID 1159526; calls by dose curve)
[14] = target: Retinoic acid receptor RXR-alpha (Homo sapiens) (UniProt P19793); assay: qHTS assay to identify small molecule agonists of the RXR signaling pathway (AID 1159527; calls by dose curve; further: nearly all actives have a fitted effect of over 35% in size)
Chain of Retinoic acid receptor RXR-alpha (Homo sapiens) (P19793 whole entry, looked up): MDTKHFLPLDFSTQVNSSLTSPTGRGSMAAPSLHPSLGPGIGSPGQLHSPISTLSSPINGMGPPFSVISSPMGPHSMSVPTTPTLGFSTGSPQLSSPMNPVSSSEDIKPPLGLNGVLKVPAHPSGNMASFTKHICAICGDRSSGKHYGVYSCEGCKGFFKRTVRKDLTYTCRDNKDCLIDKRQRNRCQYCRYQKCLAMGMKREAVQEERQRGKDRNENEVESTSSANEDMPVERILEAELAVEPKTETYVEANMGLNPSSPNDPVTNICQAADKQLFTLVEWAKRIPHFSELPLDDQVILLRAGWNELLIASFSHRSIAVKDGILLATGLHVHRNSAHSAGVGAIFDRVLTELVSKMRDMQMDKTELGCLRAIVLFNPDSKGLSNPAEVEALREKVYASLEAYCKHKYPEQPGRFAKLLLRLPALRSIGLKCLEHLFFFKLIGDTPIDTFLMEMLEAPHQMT
Method in brief: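 GeneBLAzer RXR-alpha-UAS-bla HEK 293T cells in 2% charcoal-stripped FBS medium were exposed to compounds for 16 hr at 37 C in agonist mode. Beta-lactamase reporter read as 460/530 nm FRET ratio after 2 hr substrate loading.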

Measured: Potency

O=C1OC(c2ccc(O)c(S(=O)(=O)O)c2)(c2ccc(O)c(S(=O)(=O)O)c2)c2c(Br)c(Br)c(Br)c(Br)c21
not listed: [12] | [13] | [14]
inactive: all other assays above

CCC#N
not listed: [7] | [14]
inactive: all other assays above

Clc1cccc(N2CCNCC2)c1
not listed: [5] | [7]
inactive: all other assays above

COc1cc(C[C@@H](C)N)c(OC)cc1C
not listed: [9] | [10] | [14]
inactive: all other assays above

CC1(C)COP(Oc2ccccc2)OC1
not listed: [14]
inactive: all other assays above

Nc1cc2c3c(c1)C(c1ccccc1)=N[C@@H](NC(=O)c1cccnc1)C(=O)N3CC2
not listed: [9] | [10] | [14]
inactive: all other assays above

O=S(=O)(O)C(F)(F)C(F)(F)C(F)(F)C(F)(F)C(F)(F)C(F)(F)F
not listed: [7] | [9] | [10] | [12] | [14]
inactive: all other assays above

CCCCOC(=O)c1ccccc1C(=O)O
not listed: [14]
inactive: all other assays above

CCCCCCBr
not listed: [5] | [7] | [12] | [14]
inactive: all other assays above

O=P(O)(Oc1ccccc1)Oc1ccccc1
not listed: [9] | [10]
inactive: all other assays above

C[N+](C)=CCl
not listed: [5] | [14]
inactive: all other assays above
